Drawing on PubChem BioAssay (NCI), this text covers growth for 13 compounds.

The panel holds about 83,000 compounds, 20% with a hit somewhere; the sample as a whole holds those more often.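 How to read the values: 0–100, growth inhibition (40 = 60% inhibited); 0, no net growth; -100 to 0, cell death (-40 = 40% of starting cells died; -100 = all dead).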 A number with no mark means an inactive call. Calls of active or inactive are those of the source. Rule for the calls: active = growth percent below 10; inactive = the rest.

Assay in all cases: NCI-60 one-dose screen, 48 h (100 = growth as untreated, 0 = no growth, -100 = all killed)
Holding throughout (details): 10 µM unless noted

Experiment [1] concerns NCI-H23 lung.
Experiment [2] has as its system NCI-H226 lung.
For experiment [3], the system named is NCI-H322M lung.
The subject of experiment [4] is HOP-62 NSCLC.
The subject of experiment [5] is NCI-H460 lung.
Experiment [6] deals with HOP-92 NSCLC.
The test system of experiment [7] is NCI-H522 lung.
For experiment [8], the system named is A549/ATCC NSCLC.
Experiment [9] relates to 786-0 renal.
Experiment [10] relates to COLO 205 colon.

`O=C(NNC(=O)c1nc2cc(F)ccc2n2cccc12)c1cnccn1`: the growth in experiment [1] was 45.7%; in experiment [2], 42.4%; in [3], 45.2%; in [4], 29.7%; in experiment [5], 14.7%; in [6], 47.7%. Besides, the growth is 56.1% in experiment [7], 28.5% in experiment [8], 51.9% in [9] and 16.5% in experiment [10].
Regarding `CCN1C(=O)N(CC)C2C1NN=c1s/c(=C\c3ccc(C(F)(F)F)cc3)c(=O)n12` (stereo not given), the growth was 26.7% in experiment [1]; 60.8% in [2]; 45.2% in experiment [3]; 39.1% in experiment [4]; 2.84% (active) in experiment [5]; 34.8% in [6]. Also, the growth in experiment [7] was -10.5% (active); in [8] it was 5.31% (active); in experiment [9], 24.9%; in experiment [10] it was -6.59% (active).
In the case of `COc1ccc(-c2n[nH]c(=O)c3nc(NC(=S)Nc4ccc(Oc5ccccc5)cc4)sc23)cc1`, the growth in [1] is 99.7%; in experiment [2] it was 95.5%; in experiment [3], 101%; in [4], 91%; in experiment [5], 101%; in experiment [6], 90.1%. In addition, the growth in experiment [7] was 68.9%; in experiment [8], 86.7%; in experiment [9] it was 102%; in experiment [10] it was 113%.
For the compound `CCN(CC)CCN1C(=O)c2c(c(C)c3c(oc4ccc(O)cc43)c2C)C1=O`, the growth in experiment [1] was 47.3%; in experiment [2], 70%; in [3], 33.2%; in experiment [4], 80.7%; in experiment [5], -45.6% (active); in experiment [6], 91.7%. Also, the growth is 68.2% in experiment [7], 20.6% in experiment [8], -36.2% (active) in experiment [9] and 83.2% in experiment [10].
In the case of `CCN(CC)Cc1cc(Nc2ccnc3cc(Cl)ccc23)ccc1O`, the growth was 99.2% in [1]; 105% in [2]; 89.7% in [3]; 89.4% in [4]; 96.8% in experiment [5]; 88.5% in experiment [6]. Further, the growth in experiment [7] is 91.2%; in experiment [8], 107%; in [9] it was 96.8%; in experiment [10], 81.5%.
For `Cc1ccc(C(=O)c2ccc(CC(=O)NN3C(=O)c4ccccc4C3=O)n2C)cc1`, the growth in experiment [1] was 100%; in experiment [2] it was 97.8%; in [3], 102%; in experiment [4] it was 88.9%; in experiment [5] it was 104%; in experiment [6], 97.8%. The growth in experiment [7] was 88.1%; in experiment [8], 101%; in experiment [9] it was 103%; in experiment [10] it was 105%.
On to `CCCCCCCC/C=C\CCCCCCCCOc1ccc(CC(=O)NCC[N+]2(C)CCOCC2)cc1`, for which the growth in experiment [1] was 78.9%; in experiment [2], 71.1%; in [3] it was 88.1%; in experiment [4], 30.7%; in experiment [5] it was 54.9%; in experiment [6], 66.5%. For the same compound, the growth in [7] was 69.5%; in [8], 88.7%; in experiment [9] it was 67.7%; in experiment [10], -14.8% (active).
As for `COc1ccc(C(=O)N2c3ccccc3Sc3ccccc32)c(C(F)(F)F)c1`, the growth in [1] was 24.4%; in [2] it was 13.1%; in [3], 53.4%; in experiment [4] it was 42.8%; in experiment [5] it was 9.51% (active); in experiment [6], 15%. Also, the growth in [7] is 2% (active); in [8], 25.3%; in experiment [9], 38.8%; in experiment [10], -13.9% (active).
For the compound `COc1cccc(CCNc2ncnc3c2ncn3Cc2nnc3c4ccccc4c(Cl)nn23)c1`, the growth in [1] was 70.1%; in experiment [2], 66.6%; in experiment [3], 52.8%; in experiment [4] it was 57.5%; in [5] it was 61.5%; in experiment [6], 42.7%. For the same compound, the growth in experiment [7] is 5.17% (active); in [8], 77.8%; in experiment [9] it was 57.7%; in [10], 90.9%.
For `CC(=O)c1sc2sc(C(C)=O)c(C)c2c1C`, the growth was 101% in experiment [1]; 42.5% in experiment [2]; 99% in [3]; 80.3% in experiment [4]; 97.9% in [5]; 91.1% in experiment [6]. Also, the growth was 76.6% in experiment [7], 74.8% in experiment [8], 89.2% in experiment [9] and 114% in experiment [10].
On to `c1nc2ccc(-c3cc4ccc5[nH]ncc5c4c4c3CCCC4)cc2[nH]1`, for which the growth in experiment [1] was 78.8%; in [2], 57.1%; in experiment [3], 41%; in experiment [4] it was 74.3%; in experiment [5], 63.1%; in experiment [6] it was 66%. Also, the growth was 37.5% in experiment [7], 65.1% in experiment [8], 43.6% in experiment [9] and 52.2% in experiment [10].
Turning to `Cc1nn(-c2cc(NC3CCC(O)CC3)c3c(=O)[nH]c(CCC(F)(F)F)cc3c2)c2c1C(=O)CC(C)(C)C2` (stereo not given), the growth in experiment [1] was 20.3%; in experiment [2], 67.8%; in [3], 56.5%; in experiment [4] it was 44%; in [5] it was 21%; in [6] it was 54.5%. The growth in [7] was 49.5%; in [8], 38.8%; in experiment [9] it was 43.9%; in [10] it was 36.9%.
`COc1ccc(C2=NN(C(C)=O)C(c3cn(-c4ccccc4)nc3-c3ccc(Cl)cc3)C2)cc1` (stereo not given): the growth was 9.25% (active) in experiment [1]; 33.6% in experiment [2]; 47.8% in [3]; -19.3% (active) in experiment [4]; 5.58% (active) in experiment [5]; 18.1% in experiment [6]. Also, the growth in experiment [7] was 47.5%; in experiment [8], 14.3%; in experiment [9], -17.5% (active); in experiment [10], 4.9% (active).
